Compounds with a hit are over-represented: about 3.5% of the library has one in this group of screens.
TEAD-YAP inh: TEAD-YAP interaction inhibition, primary screen, TEAD-YAP interaction inhibitor project, luminescence, HEK-TIYL cells; TEAD-Gal4/YAP UAS-luciferase luminescence; inhibition, % at 9.12 µM; 1.4% of 640,000 active; AID 1259422, 2018; in the data active means inhibition above about 32%
MITF primary: MITF inhibitors, primary screen, biochemical, AlphaScreen, human; Microphthalmia-associated transcription factor (Homo sapiens), O75030; AlphaScreen MITF homodimerization, bead proximity signal; inhibition, % at 2.6 µM; 0.91% of 650,000 active; in the data active means inhibition above about 50%
FBW7 act: FBW7 E3 ligase activators, primary screen, biochemical, AlphaScreen, human; AlphaScreen FBW7–phospho-cyclin E peptide binding, activator screen; F-box/WD repeat-containing protein 7 (Homo sapiens), Q969H0; normalized activity (activation), % at 26.1 µM; 0.13% of 650,000 active; in the data active means normalized activity above about 1.9%;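 further: purified mutant Fbw7 with reduced substrate affinity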
Target sequence (Q969H0 whole entry, looked up): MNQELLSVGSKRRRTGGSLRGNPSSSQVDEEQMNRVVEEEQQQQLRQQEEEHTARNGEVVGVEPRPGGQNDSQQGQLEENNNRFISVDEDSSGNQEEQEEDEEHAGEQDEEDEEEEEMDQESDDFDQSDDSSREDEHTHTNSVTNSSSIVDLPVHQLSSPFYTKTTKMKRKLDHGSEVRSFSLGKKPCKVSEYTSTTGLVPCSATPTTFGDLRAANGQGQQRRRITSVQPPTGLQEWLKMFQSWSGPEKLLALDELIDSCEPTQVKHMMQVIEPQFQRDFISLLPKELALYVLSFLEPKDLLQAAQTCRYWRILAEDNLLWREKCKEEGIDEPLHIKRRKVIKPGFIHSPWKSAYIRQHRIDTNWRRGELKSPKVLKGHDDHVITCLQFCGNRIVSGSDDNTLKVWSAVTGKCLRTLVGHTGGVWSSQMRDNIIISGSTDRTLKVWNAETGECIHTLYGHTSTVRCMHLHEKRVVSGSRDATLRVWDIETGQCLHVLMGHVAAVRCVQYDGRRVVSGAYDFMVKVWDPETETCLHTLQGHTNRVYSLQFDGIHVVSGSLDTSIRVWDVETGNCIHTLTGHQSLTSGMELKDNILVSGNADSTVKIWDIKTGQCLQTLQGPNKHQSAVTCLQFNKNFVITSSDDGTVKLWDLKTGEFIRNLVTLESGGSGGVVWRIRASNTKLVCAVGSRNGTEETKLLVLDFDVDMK
GPR151 activ: activators of human GPR151, primary screen, cell-based, PathHunter beta-arrestin, luminescence | G-protein coupled receptor 151 (Homo sapiens), Q8TDV0 | PathHunter beta-arrestin GPR151 cells | activation, % at 11.2 µM | 1% of 650,000 active | AID 1508602, 2020; in the data active means activation above about 4.9%
GPR151 conf act: GPR151 activators, triplicate retest, confirmation, cell-based, PathHunter beta-arrestin, luminescence | GPR151 PathHunter beta-arrestin cells, 90 min; % of EA-reagent control over plate median | shares compounds with GPR151 activ | 6,700 tested, under 10 active | AID 1508609, 2020 | activation, % at 11.2 µM;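 active means mean percent activation across replicates above the confirmation screen cutoff of 4.91%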
GPR119 counter: GPR119 activators in beta-arrestin cells, counter-screen for GPR151 activator project, cell-based, PathHunter beta-arrestin, luminescence, triplicate; 90 min; 0 = compound-well median, 100 = enzyme-acceptor control; 0.3% of 6,700 active; activation, % at 11.2 µM; shares compounds with GPR151 activ;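 active means mean percent activation in the counterscreen above 29.09%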;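 further: counterscreen on off-target GPR119 to flag nonselective hits from the GPR151 activator screen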
Hits are given with their value; 0 = inactive; - = not tested or not shown.

SMILES	TEAD-YAP inh	MITF primary	FBW7 act	GPR151 activ	GPR151 conf act	GPR119 counter
O=C1N/C(=C/c2ccccc2)C(=O)N1c1cccc(Cl)c1	0	0	0	0	-	-
CCCN1CCC(N2C[C@@H](NCc3cccc(F)c3)C[C@H]2C(=O)NC(C)C)CC1	0	0	0	0	-	-
CC1CCCCN1C(=O)Cn1nc2c3ccccc3nc(C3CC3)n2c1=O (stereo unspecified)	0	0	0	0	-	-
COc1ccccc1OCc1nnc(SCC(=O)N(C)C)o1	0	0	0	0	-	-
N#Cc1c(-c2ccccc2)cc(-c2cccc([N+](=O)[O-])c2)c(C#N)c1N	0	0	0	5.9	0	0
CC(=NCCCn1cnc2c1c(=O)n(C)c(=O)n2C)N(C)C	0	0	0	6.4	0	0
CN1NC2(CCCC2)NC1=S	0	0	0	0	-	-
O=C(Nc1ccccc1)NC1(C(F)(F)F)Oc2ccc(Cl)cc2O1 (stereo unspecified)	0	0	0	5.2	0	0
Cc1n[nH]c(C)c1CCC(=O)N/N=C/c1ccc(Br)cc1	0	0	0	0	-	-
Cc1cc(NC(=O)c2cc3ccccc3oc2=O)n(-c2nc3ccccc3[nH]2)n1	0	0	0	8.1	0	0
COc1ccc(CC(=O)Nc2ccc(N(C)C)c3ccccc23)cc1	0	0	0	5.6	0	0
CC1(C)Oc2ccc(C(=O)N3CCCC3)cc2N(CC(=O)NCc2ccccc2)C1=O	0	0	0	6.1	0	0
CC(C)CN1C(=O)/C(=C/c2ccccc2OCC(=O)O)SC1=S	0	0	0	0	-	-
Cc1noc(C(=O)Nc2c(C)nn(Cc3ccccc3)c2C)c1Cl	0	0	0	5.3	0	0
CCOc1ccc(CN2CCN(S(=O)(=O)CC)CC2)cc1OC	0	0	0	0	-	-
CCOc1ccccc1NS(=O)(=O)c1ccc(Br)c(OC)c1	0	0	0	0	-	-
COc1cc(OC)cc(-n2nc(C(=O)N3CCCCC3)c3ccccc3c2=O)c1	0	0	0	13	0	0
CN(C)c1ccc(-c2cnc3ccc(NCc4ccccn4)nn23)cc1	0	0	0	0	-	-
Fc1cccc(-c2cc3nc4c(c(N5CCOCC5)n3n2)CCC4)c1	0	0	0	6.7	0	0
CN1CCCc2cc(C(CNC(=O)NC(C)(C)C)N(C)C)ccc21 (stereo unspecified)	0	0	0	0	-	-
COc1cc(CN(C(=S)NCC(=O)NC2CCCCC2)C2CCCC2)cc(OC)c1OC	0	0	0	0	-	-
COc1ccccc1CN[C@H]1C[C@H]2C(=O)N[C@@H](CO)C(=O)N2C1	0	0	0	5.2	0	0
COCCCNC(=O)CCc1c(C)nc2cc(-c3ccccc3)nn2c1C	0	0	0	5.3	0	0
COc1ccc(CNS(=O)(=O)c2ccc3[nH]cc(C(=O)O)c(=O)c3c2)cc1	0	0	0	0	-	-
Cc1nc(N2CCCCC2C(N)=O)c2c3c(sc2n1)CCC3 (stereo unspecified)	0	0	0	0	-	-
SMILES	TEAD-YAP inh	MITF primary	FBW7 act	GPR151 activ	GPR151 conf act	GPR119 counter
CCOc1cccc(-c2nc(C(N)=O)c3[nH]c(=O)n(-c4ccccc4)c3n2)c1O	0	0	0	0	-	-
Cc1c(C=C2C(=O)N(C)C(=O)N(C)C2=O)c2ccccc2n1Cc1ccccc1	0	0	0	0	-	-
C=CCNS(=O)(=O)c1sc2c(c1C(=O)OC)CCN(C/C=C/c1ccccc1)C2	0	0	0	0	-	-
Cc1ccc(CNC(=O)C2CCN(C(=O)c3ccc(C)cc3)CC2)cc1	0	0	0	0	-	-
Cc1ccc(SCC(=O)Nc2cccc(F)c2)cc1	0	0	0	6.4	0	0
CN(C)CCNC(=O)c1cccc(-c2cncc(-c3ccc(CO)cc3)n2)c1	0	0	0	0	-	-
Cc1ncn(-c2ccc(Nc3ncc4cccc(-c5ccc6ncccc6c5)c4n3)cc2)n1	0	0	0	0	-	-
Cn1c(-c2ccc(Br)cc2)cnc1NCc1cccnc1	0	0	0	0	-	-
CCCC1=NN2C(=N)/C(=C/c3ccc(N(C)C)cc3)C(=O)N=C2S1	0	0	0	0	-	-
O=C1CC(c2nc3ccccc3n2Cc2ccccc2F)CN1c1ccccc1 (stereo unspecified)	0	0	0	8.8	0	0
CCCN(CCC)S(=O)(=O)c1ccc(C(=O)Nc2nc3c(OC)cccc3s2)cc1	0	0	0	6.6	0	0
COc1cc(OC)c2c(c1)C1C=CCC1C(c1ccc(OC)c([N+](=O)[O-])c1)N2 (stereo unspecified)	0	0	0	0	-	-
COc1ccccc1CCc1nnc(CCC(=O)N2CCN(CC3CC3)CC2)o1	0	0	0	0	-	-
Cc1ccc(OCCCCn2cncn2)c(I)c1	0	0	0	0	-	-
CC(C)/C(=N\NC(N)=S)c1ccccc1	0	0	0	6.5	0	0
CN(Cc1ccccc1)c1ccnc2c(-c3ccc(O)cc3)cnn12	72.8	0	0	5.0	0	0
COc1ccc([N+](=O)[O-])cc1/C=C1\C(=O)N(c2ccccc2)N=C1C	0	0	0	8.1	0	0
Cc1ccc(OCCN2CCCC2)c([N+](=O)[O-])c1	0	0	0	5.3	0	0
O=C1CCC(=O)N1c1ccc(CSc2nnnn2C2CCCCC2)cc1	0	0	0	6.9	0	0
CCCCCCCNC(=O)COc1ccc2c(c1)C(=O)CC(C)(C)O2	0	0	0	0	-	-
COc1ccccc1N/N=C(\C)c1ccc([N+](=O)[O-])o1	0	0	0	5.7	0	0
CCOc1cc(/C=C2/C(=N)N3N=C(CC)SC3=NC2=O)cc(Cl)c1OCCOc1ccc(C)cc1C	0	0	0	0	-	-
CC(C)OC(=O)C1C2C=CC3(CN(Cc4ccccc4)C(=O)C13)O2 (stereo unspecified)	0	0	0	5.5	0	0
c1ccc(C(c2ccccc2)c2noc(C3CCNCC3)n2)cc1	0	0	0	6.9	0	0
Cc1ccc(C)c(S(=O)(=O)N2CCCOC2CNC(=O)C(=O)NCCO)c1 (stereo unspecified)	0	0	0	0	-	-
CC(=O)Nc1cc(-c2cccc(Br)c2)nn1-c1ccccc1	0	0	0	5.3	0	0
O=C(Nc1c2c(nn1-c1ccc([N+](=O)[O-])cc1)CS(=O)(=O)C2)c1ccc(F)cc1	0	0	0	0	-	-
CCOc1ccc2[nH]c(=O)c(CN(CCCN(C)C)C(=O)Nc3ccccc3)cc2c1	0	0	0	0	-	-
COc1cccc(/C=C/c2nc3ccccc3c(=O)n2-c2ccc(NC(C)=O)cc2)c1OC	0	0	0	5.6	0	0
CC(C)CC(NC(=O)COc1ccc(Br)cc1)C(=O)O (stereo unspecified)	0	0	0	0	-	-

Screens (PubChem)
